Measurements: the supplement of paper PMC10849652
Of roughly 7,900 targets only a part is listed; those with a hit were picked by preference. About 0.6% of all pairs of compound and target were hits. Values without a mark were called inactive.

Columns and labels:
Assay in all cases: log2 fold change, soluble protein after heating vs DMSO (PISA); higher = thermal stabilisation; K562 cells, 10 uM, 30 min; active = over 0.2 and 3.5 SD of the protein, either way, in both replicates (recomputed)
volasertib = compound: CC[C@@H]1C(=O)N(C)c2cnc(Nc3ccc(C(=O)N[C@H]4CC[C@H](N5CCN(CC6CC6)CC5)CC4)cc3OC)nc2N1C(C)C [volasertib]
Outline: (§1)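 K562 cells at 2×10^6 cells/mL were treated with 10 μM compound for 30 min. Aliquots were heated for 3 min across 48°C-58°C, pooled, and extracted in PBS with 0.5% NP-40 at 4°C; soluble protein was the supernatant after 21,000xg for 90 min. Soluble protein was quantified by TMTpro 16plex LC-MS/MS with channel sums equalised, and reported as log2 fold change in thermal stability against DMSO controls, with values from duplicates.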

[1] = compound: CC[C@H](C)N1C=C(C2=C(C=C(C=C21)C3=CN=C(C=C3)N4CCNCC4)C(=O)NCC5=C(C=C(NC5=O)C)C)C
Outline: as §1

epoxomicin = compound: CC[C@H](C)[C@@H](C(=O)N[C@@H]([C@@H](C)O)C(=O)N[C@@H](CC(C)C)C(=O)[C@]1(CO1)C)NC(=O)[C@H]([C@@H](C)CC)N(C)C(=O)C [epoxomicin]
Outline: as §1

[2] = compound: CCn1c(C(=O)N(C2CC2)C2CC2)cc2c3c(ncn3C)c(Nc3cc(C)n(C)n3)nc21
Outline: as §1

[3] = compound: CCn1cc(-c2ccnc3[nH]c(-c4cccc(CN(C)C)c4)cc23)c(-c2ccc(NC(=O)N(C)C)cc2)n1
Outline: as §1

[4] = compound: CN(C)CC(=O)Nc1ccc2[nH]c(=O)c3ccccc3c2c1
Outline: as §1

rosiglitazone = compound: CN(CCOC1=CC=C(C=C1)C[C@H]2C(=O)NC(=O)S2)C3=CC=CC=N3 (racemic) [rosiglitazone]
Outline: as §1

[5] = compound: CN1CCC(CNc2ccc3ncc(-c4cccc(OC(F)(F)F)c4)n3n2)CC1
Outline: as §1

[6] = compound: CC[C@@H]1C(=O)N(C)c2cnc(Nc3ccc(C(=O)NC4CCN(C)CC4)cc3OC)nc2N1C1CCCC1
Outline: as §1

[7] = compound: CN1C2=C(C3=C1C(=O)N(N=C3)CC4=CC(=CC=C4)N)SC(=C2)S(=O)C
Outline: as §1

Chain of UniProt Q9Y6B2 (Q9Y6B2 whole entry, looked up): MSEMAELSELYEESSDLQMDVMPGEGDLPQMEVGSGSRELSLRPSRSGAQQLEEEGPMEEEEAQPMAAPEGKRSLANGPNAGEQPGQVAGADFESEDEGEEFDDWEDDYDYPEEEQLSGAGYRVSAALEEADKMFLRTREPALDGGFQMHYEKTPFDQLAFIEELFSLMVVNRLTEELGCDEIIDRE
Chain of UniProt Q9P2D6 (Q9P2D6 whole entry, looked up): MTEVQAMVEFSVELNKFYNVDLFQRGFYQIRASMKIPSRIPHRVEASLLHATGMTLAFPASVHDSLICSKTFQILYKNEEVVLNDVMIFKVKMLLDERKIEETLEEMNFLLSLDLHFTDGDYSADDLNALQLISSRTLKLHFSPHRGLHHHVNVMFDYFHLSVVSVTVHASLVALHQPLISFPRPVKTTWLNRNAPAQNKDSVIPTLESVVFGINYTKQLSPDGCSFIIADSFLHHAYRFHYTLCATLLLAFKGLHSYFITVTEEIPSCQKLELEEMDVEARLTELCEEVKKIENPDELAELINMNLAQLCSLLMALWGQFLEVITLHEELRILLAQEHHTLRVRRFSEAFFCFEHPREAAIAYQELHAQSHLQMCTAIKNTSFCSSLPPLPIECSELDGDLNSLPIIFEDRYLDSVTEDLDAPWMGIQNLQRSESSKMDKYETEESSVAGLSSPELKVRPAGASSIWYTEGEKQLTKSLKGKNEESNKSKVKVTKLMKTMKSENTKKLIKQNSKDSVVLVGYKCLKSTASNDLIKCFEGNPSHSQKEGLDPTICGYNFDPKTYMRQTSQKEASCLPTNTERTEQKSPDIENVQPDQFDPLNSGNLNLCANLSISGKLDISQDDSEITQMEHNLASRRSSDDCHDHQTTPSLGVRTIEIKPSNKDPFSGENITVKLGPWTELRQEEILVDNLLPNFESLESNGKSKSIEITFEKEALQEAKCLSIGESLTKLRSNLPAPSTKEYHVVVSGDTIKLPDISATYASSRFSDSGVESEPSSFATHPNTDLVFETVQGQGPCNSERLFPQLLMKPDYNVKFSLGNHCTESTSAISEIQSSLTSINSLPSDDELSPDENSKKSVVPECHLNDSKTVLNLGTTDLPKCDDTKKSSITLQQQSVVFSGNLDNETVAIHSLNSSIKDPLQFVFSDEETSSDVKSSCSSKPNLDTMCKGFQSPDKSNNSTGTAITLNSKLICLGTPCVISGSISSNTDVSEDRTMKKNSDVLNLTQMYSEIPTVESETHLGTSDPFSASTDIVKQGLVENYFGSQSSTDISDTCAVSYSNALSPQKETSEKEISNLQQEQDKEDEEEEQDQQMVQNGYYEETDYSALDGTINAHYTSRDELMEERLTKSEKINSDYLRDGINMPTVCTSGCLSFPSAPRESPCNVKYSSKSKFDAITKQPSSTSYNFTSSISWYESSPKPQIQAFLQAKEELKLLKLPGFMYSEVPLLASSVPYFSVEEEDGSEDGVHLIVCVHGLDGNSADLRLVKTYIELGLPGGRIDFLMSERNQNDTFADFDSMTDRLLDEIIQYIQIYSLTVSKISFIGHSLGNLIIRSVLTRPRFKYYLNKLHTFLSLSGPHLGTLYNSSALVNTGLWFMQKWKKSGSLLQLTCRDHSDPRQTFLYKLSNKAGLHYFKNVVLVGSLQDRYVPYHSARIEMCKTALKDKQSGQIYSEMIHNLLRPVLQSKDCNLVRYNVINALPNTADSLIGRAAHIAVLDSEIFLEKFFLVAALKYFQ
Chain of UniProt Q9BQI3 (Q9BQI3 whole entry, looked up): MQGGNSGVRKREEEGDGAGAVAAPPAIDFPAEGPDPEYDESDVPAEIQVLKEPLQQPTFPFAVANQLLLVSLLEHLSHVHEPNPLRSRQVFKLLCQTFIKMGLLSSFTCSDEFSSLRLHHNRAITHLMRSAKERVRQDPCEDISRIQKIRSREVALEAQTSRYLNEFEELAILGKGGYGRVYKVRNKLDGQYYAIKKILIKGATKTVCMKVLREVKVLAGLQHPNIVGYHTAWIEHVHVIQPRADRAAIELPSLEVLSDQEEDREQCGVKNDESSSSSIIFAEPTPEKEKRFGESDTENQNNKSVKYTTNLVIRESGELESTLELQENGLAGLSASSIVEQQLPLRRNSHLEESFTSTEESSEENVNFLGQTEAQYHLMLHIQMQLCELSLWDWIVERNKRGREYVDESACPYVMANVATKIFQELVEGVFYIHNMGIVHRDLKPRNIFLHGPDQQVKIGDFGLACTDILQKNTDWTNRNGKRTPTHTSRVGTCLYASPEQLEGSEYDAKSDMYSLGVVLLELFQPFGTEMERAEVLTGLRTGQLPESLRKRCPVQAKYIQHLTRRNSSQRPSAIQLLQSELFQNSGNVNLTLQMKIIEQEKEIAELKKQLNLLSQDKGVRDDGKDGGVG
Chain of UniProt Q9BV94 (Q9BV94 whole entry, looked up): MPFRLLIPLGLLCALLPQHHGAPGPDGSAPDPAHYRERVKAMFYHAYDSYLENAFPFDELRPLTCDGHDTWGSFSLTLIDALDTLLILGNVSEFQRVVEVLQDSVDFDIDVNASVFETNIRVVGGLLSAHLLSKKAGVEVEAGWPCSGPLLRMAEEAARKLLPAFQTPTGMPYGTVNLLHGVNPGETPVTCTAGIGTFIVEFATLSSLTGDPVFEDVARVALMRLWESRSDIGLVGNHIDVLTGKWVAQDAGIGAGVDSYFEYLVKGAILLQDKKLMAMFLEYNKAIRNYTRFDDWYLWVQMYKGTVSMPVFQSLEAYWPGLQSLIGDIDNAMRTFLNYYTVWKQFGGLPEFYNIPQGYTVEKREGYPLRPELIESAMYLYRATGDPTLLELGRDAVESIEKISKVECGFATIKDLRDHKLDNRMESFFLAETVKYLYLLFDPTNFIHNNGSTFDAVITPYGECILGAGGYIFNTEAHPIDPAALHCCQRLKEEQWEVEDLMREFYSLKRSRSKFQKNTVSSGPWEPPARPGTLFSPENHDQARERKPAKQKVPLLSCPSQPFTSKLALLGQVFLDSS
Chain of UniProt Q8NF50 (Q8NF50 whole entry, looked up): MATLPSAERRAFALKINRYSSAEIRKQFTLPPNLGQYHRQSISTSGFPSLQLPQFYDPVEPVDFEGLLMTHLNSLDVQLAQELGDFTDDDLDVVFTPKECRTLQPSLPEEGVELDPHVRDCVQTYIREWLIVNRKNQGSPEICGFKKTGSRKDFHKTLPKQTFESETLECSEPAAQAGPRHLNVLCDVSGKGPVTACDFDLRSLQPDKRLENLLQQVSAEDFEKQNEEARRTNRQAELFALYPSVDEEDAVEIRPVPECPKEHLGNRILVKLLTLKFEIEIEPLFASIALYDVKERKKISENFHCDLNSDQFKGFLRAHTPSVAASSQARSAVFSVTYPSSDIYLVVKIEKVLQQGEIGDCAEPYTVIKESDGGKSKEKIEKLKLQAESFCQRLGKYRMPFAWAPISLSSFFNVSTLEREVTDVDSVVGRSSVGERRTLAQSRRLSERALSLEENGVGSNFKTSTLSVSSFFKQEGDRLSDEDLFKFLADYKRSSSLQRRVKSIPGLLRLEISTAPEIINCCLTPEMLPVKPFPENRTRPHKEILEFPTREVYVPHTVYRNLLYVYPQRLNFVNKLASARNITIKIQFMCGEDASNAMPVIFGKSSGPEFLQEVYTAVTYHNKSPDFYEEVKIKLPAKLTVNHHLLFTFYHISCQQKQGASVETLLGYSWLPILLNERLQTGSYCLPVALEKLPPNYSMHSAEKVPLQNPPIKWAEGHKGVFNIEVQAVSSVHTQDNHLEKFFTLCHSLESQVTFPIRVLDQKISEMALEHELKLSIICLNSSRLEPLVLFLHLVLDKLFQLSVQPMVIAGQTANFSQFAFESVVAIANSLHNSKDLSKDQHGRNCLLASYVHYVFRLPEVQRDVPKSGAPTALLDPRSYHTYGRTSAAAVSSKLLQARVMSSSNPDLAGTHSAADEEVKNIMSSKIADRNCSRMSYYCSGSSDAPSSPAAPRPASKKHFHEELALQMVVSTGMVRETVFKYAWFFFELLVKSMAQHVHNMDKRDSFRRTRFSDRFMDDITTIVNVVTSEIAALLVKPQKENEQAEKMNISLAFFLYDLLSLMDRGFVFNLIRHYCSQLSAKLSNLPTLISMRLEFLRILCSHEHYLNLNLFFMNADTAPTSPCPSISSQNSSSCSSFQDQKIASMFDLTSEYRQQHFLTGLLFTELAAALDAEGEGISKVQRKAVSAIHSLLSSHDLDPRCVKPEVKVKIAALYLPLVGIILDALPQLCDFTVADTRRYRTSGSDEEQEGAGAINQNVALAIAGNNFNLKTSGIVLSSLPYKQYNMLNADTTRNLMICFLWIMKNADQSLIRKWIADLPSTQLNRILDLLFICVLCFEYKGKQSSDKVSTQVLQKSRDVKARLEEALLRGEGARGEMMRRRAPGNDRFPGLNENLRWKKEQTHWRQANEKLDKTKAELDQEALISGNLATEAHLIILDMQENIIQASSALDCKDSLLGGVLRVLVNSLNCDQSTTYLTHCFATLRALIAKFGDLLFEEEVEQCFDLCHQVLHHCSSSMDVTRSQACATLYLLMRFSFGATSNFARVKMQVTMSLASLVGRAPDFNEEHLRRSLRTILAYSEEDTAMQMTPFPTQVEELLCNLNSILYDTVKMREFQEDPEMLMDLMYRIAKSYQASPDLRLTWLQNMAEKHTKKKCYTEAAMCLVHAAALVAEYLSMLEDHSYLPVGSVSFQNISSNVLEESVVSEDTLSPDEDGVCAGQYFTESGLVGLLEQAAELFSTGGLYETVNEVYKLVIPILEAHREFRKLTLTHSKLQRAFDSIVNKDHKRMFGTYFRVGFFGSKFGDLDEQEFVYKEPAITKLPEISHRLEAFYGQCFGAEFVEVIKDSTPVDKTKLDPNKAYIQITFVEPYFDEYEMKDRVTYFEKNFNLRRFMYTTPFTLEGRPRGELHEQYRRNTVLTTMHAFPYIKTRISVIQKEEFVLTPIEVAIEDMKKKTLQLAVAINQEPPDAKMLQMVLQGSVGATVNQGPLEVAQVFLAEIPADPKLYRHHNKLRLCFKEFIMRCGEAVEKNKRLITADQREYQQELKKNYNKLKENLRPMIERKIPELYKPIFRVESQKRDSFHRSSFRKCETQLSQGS

| Target | log2 fold change (volasertib) | log2 fold change [1] | log2 fold change (epoxomicin) | log2 fold change [2] | log2 fold change [3] | log2 fold change [4] | log2 fold change (rosiglitazone) | log2 fold change [5] | log2 fold change [6] | log2 fold change [7] |
| --- | --- | --- | --- | --- | --- | --- | --- | --- | --- | --- |
| EGR1 (UniProt P18146) | 0.085 | 0.158 | 0.489 | 0.113 | 0.228 | -0.241 | 0.08 | -0.56 |  |  |
| DCAF4 (UniProt Q8WV16) |  | -0.075 | 0.041 |  | 0.147 |  |  | -0.086 | 0.03 | 0.128 |
| DENND1A isoform 6 (UniProt Q8TEH3) | -0.856 (active) |  |  |  |  | 0.112 | -0.041 |  |  |  |
| DOCK8 (UniProt Q8NF50) |  | 0.004 | 0.119 | -0.208 | -0.094 | -0.009 | 0.028 | 0.137 | 0.01 | 0.258 |
| DDX11 (UniProt Q96FC9) | -0.084 | 0.128 | 0.099 | -0.018 |  | 0.098 | 0.052 |  |  | -0.04 |
| DERPC (UniProt P0CG12) |  | -0.051 |  | 0 | 0.197 | 0.053 | 0.04 | 0.025 | 0.127 | 0.519 (active) |
| DNAJB1 (UniProt M0R128) |  |  |  |  |  | -0.038 | 0.223 |  |  |  |
| DCAF12 (UniProt Q5T6F0) |  |  |  |  | -0.141 |  |  | 0.197 | -0.132 |  |
| CTSS (UniProt P25774) |  |  |  |  | 0.126 | -0.021 |  | -0.034 | -0.027 | 0.051 |
| ELOVL7 (UniProt A1L3X0) |  |  | 0.007 | -0.016 |  |  |  |  |  | 0.047 |
| DDX46, A0A0C4DG89 |  | -0.074 | 0.155 |  |  |  |  |  |  |  |
| FADS1 (UniProt F5GYH4) |  |  |  |  |  | 0.026 | 0.238 |  |  |  |
| EPHB4 (UniProt P54760) | -0.302 |  |  |  |  |  |  |  |  |  |
| DNAH10 (UniProt Q8IVF4) |  | -0.146 | 0.072 | -0.17 | -0.183 | -0.008 | 0.031 | 0.006 | 0.066 | 0 |
| DDX27 (UniProt Q96GQ7) |  | 0.1 | -0.184 | -0.084 | 0.116 | -0.009 |  | 0.241 | -0.033 | 0.162 |
| DLK1 (UniProt P80370) |  |  | 0.012 |  |  | -0.016 |  |  | 0.43 (active) | 0.127 |
| DHPS (UniProt M0R1T2) |  |  |  |  |  |  | -0.057 |  |  |  |
| EID1 (UniProt Q9Y6B2) | 0.053 | 0.172 | 0.83 (active) | 0.05 | -0.104 |  |  | -0.317 |  |  |
| EDRF1 (UniProt Q3B7T1) |  |  | 0.009 | -0.089 | -0.046 |  | 0.004 | -0.014 | 0.046 | 0.006 |
| EIF2AK1 (UniProt Q9BQI3) | -0.142 |  | 0.13 | 0.001 | 0.034 | -0.121 | -0.025 | -0.082 |  | 0.006 |
| DDB1 isoform 2 (UniProt Q16531) |  |  | -0.287 |  | 0.235 |  | 0.301 | -0.041 | 0.141 |  |
| EIF3J isoform 2 (UniProt O75822) | 0.031 | -0.079 | 0.025 | 0.03 |  | 0.076 | -0.038 |  |  | 0.133 |
| FAM135A (UniProt Q9P2D6) |  | -0.068 | -0.088 | 0.009 |  | 0.079 |  |  |  |  |
| EEF1D isoform 3 (UniProt P29692) |  |  |  | -0.067 |  |  |  |  |  |  |
| ELMO1 (UniProt Q92556) |  | -0.089 | -0.109 | 0.046 |  | 0.031 | 0.076 |  |  | -0.078 |
| EDEM2 (UniProt Q9BV94) | -0.159 | -0.035 | -0.006 | 0.033 | -0.087 | -0.001 | -0.077 | 0.161 |  | -0.003 |
